# Where two headings read alike, the source gives them in different places.
# Legend:
# Set-up in all cases: species or system human, MV4-11 + K-562 + COLO205 + SK-N-BE2 + OVCAR-8
# ACVR1B = details: read-out: apparent Kd, n = 1
# CLK1 = details: read-out: apparent Kd; compound concentrations:100 nM and 1000 nM (sheet 'Samples'); n = 1
# CLK4 = details: read-out: apparent Kd; compound concentrations:100 nM and 1000 nM (sheet 'Samples'); n = 1
# CSNK1E = details: read-out: apparent Kd, n = 1
# DYRK1A = details: read-out: apparent Kd; compound concentrations:100 nM and 1000 nM (sheet 'Samples'); n = 1
# ILK = details: read-out: apparent Kd; compound concentrations:100 nM and 1000 nM (sheet 'Samples'); n = 1
# MAP2K1 = details: read-out: apparent Kd; compound concentrations:100 nM and 1000 nM (sheet 'Samples'); n = 1
# MAP2K2 = details: read-out: apparent Kd; compound concentrations:100 nM and 1000 nM (sheet 'Samples'); n = 1
# MAPK14 = details: read-out: apparent Kd, n = 1
# MAPKAPK2 = details: read-out: apparent Kd; compound concentrations:100 nM and 1000 nM (sheet 'Samples'); n = 1
# NNT = details: read-out: apparent Kd; compound concentrations:100 nM and 1000 nM (sheet 'Samples'); n = 1
# PIP4K2C = details: read-out: apparent Kd; compound concentrations:100 nM and 1000 nM (sheet 'Samples'); n = 1
# STK26 = details: read-out: apparent Kd; compound concentrations:100 nM and 1000 nM (sheet 'Samples'); n = 1
# CAMK4 = details: read-out: apparent Kd; compound concentrations: 100 nM and 1000 nM (sheet 'Samples'), CATDS: 0.20736458349595299; n = 1
# COX5A = details: read-out: apparent Kd; compound concentrations: 100 nM and 1000 nM (sheet 'Samples'), CATDS: 0.27607589651393999; n = 1
# DDR1 = details: read-out: apparent Kd; compound concentrations: 100 nM and 1000 nM (sheet 'Samples'), CATDS: 0.21513236479032799; n = 1
# ACVR2B = details: read-out: apparent Kd; compound concentrations:100 nM and 1000 nM (sheet 'Samples'); n = 1
# CSNK1A1 = details: read-out: apparent Kd; compound concentrations:100 nM and 1000 nM (sheet 'Samples'); n = 1
# CSNK1D = details: read-out: apparent Kd, n = 1
# TAOK1 = details: read-out: apparent Kd; compound concentrations:100 nM and 1000 nM (sheet 'Samples'); n = 1
# ACVR1 = details: read-out: apparent Kd; compound concentrations:100 nM and 1000 nM (sheet 'Samples'); n = 1
# BCR = details: read-out: apparent Kd; compound concentrations:100 nM and 1000 nM (sheet 'Samples'); n = 1
# BMPR1A = details: read-out: apparent Kd; compound concentrations:100 nM and 1000 nM (sheet 'Samples'); n = 1
# CSNK2A1;CSNK2A3 = details: read-out: apparent Kd; compound concentrations:100 nM and 1000 nM (sheet 'Samples'); n = 1
# CSNK2A2 = details: read-out: apparent Kd; compound concentrations:100 nM and 1000 nM (sheet 'Samples'); n = 1
# GSK3A = details: read-out: apparent Kd; compound concentrations:100 nM and 1000 nM (sheet 'Samples'); n = 1
# GSK3B = details: read-out: apparent Kd; compound concentrations:100 nM and 1000 nM (sheet 'Samples'); n = 1
# JAK2 = details: read-out: apparent Kd; compound concentrations:100 nM and 1000 nM (sheet 'Samples'); n = 1
# TGFBR1 = details: read-out: apparent Kd; compound concentrations:100 nM and 1000 nM (sheet 'Samples'); n = 1
# ACOX3 = details: read-out: apparent Kd; compound concentrations: 100 nM and 1000 nM (sheet 'Samples'), CATDS: 0.63885197419414497; n = 1
# FECH = details: read-out: apparent Kd; compound concentrations: 100 nM and 1000 nM (sheet 'Samples'), CATDS: 0.41072954272515799; n = 1
# [1] = compound concentrations:100 nM and 1000 nM (sheet 'Samples')
smiles,measurement,setting,value
Nc1nc(-c2ccc(F)cc2)c(-c2ccc3ncccc3n2)s1 [GW785804X],potency estimated from few doses,ACVR1B; [1],57.9 nM
same,potency estimated from few doses,CLK1,997 nM
same,potency estimated from few doses,CLK4,1100 nM
same,potency estimated from few doses,CSNK1E; [1],2400 nM
same,potency estimated from few doses,DYRK1A,1970 nM
same,potency estimated from few doses,ILK,2080 nM
same,potency estimated from few doses,MAP2K1,1910 nM
same,potency estimated from few doses,MAP2K2,2060 nM
same,potency estimated from few doses,MAPK14; [1],567 nM
same,potency estimated from few doses,MAPKAPK2,1410 nM
same,potency estimated from few doses,NNT,164 nM
same,potency estimated from few doses,PIP4K2C,2210 nM
same,potency estimated from few doses,STK26,2330 nM
COc1ccc2cc(-c3c(-c4ccncc4)nc(-c4ccc(S(C)=O)cc4)n3C)ccc2c1 (stereo not drawn) [SB-437013],potency estimated from few doses,"ACVR1B; compound concentrations: 100 nM and 1000 nM (sheet 'Samples'), CATDS: 0.34398750715430798",810 nM
same,potency estimated from few doses,CAMK4,2240 nM
same,potency estimated from few doses,COX5A,1190 nM
same,potency estimated from few doses,DDR1,2040 nM
Nc1nc(-c2ccccn2)c(-c2ccnc3ccccc23)s1 [GW548057X],potency estimated from few doses,ACVR1B; [1],76.2 nM
same,potency estimated from few doses,ACVR2B,1790 nM
same,potency estimated from few doses,CSNK1A1,893 nM
same,potency estimated from few doses,CSNK1D; [1],1800 nM
same,potency estimated from few doses,CSNK1E; [1],2100 nM
same,potency estimated from few doses,TAOK1,1700 nM
CN(C)CCCNc1nccc(-c2c(-c3ccc(F)cc3)nn3cc(C(F)(F)F)ccc23)n1.CS(=O)(=O)O [GW618013A],potency estimated from few doses,"ACVR1B; compound concentrations: 100 nM and 1000 nM (sheet 'Samples'), CATDS: 0.30191803443786602",849 nM
same,potency estimated from few doses,"CSNK1D; compound concentrations: 100 nM and 1000 nM (sheet 'Samples'), CATDS: 0.30648491159914698",827 nM
same,potency estimated from few doses,"CSNK1E; compound concentrations: 100 nM and 1000 nM (sheet 'Samples'), CATDS: 0.19201098088976601",2340 nM
same,potency estimated from few doses,"MAPK14; compound concentrations: 100 nM and 1000 nM (sheet 'Samples'), CATDS: 0.23713518302070899",1370 nM
COc1cccc(-n2ncc3c(N/N=C/c4ccncc4)ncnc32)c1 [GW784752X],potency estimated from few doses,ACVR1B; [1],725 nM
same,potency estimated from few doses,ACVR1,119 nM
same,potency estimated from few doses,BCR,641 nM
same,potency estimated from few doses,BMPR1A,1130 nM
same,potency estimated from few doses,CSNK2A1;CSNK2A3,882 nM
same,potency estimated from few doses,CSNK2A2,252 nM
same,potency estimated from few doses,GSK3A,47.2 nM
same,potency estimated from few doses,GSK3B,75.6 nM
same,potency estimated from few doses,JAK2,603 nM
same,potency estimated from few doses,TGFBR1,1520 nM
Cc1ccc(NC(=O)c2cccc(C#N)c2)cc1-c1ccc(C(=O)Nc2ccncc2)cc1 [GSK1398463A],potency estimated from few doses,ACOX3,513 nM
same,potency estimated from few doses,FECH,1300 nM

# — publication PMC11062922 (Nature Chemical Biology, 2023)
